An excerpt weighted towards active compounds, which were near 21% of everything screened.
Pf growth 96h: P. falciparum growth inhibition at 96 hours. Potency, µM (titrated, usually from 28.7 µM), inactives show at the highest dose activity change, negative = inhibition, hits mostly inhibitors. P. falciparum luciferase reporter growth, 96 h. 320,000 tested, 6.9% active; active = well fitted inhibition curve with a large enough effect; inconclusive = small, poorly fitted or top-dose-only effect, or another doubt; inactive = no such curve, though single readings can be large or run the other way; also: potency is read from the fitted curve at half-maximal effect; % is scaled to controls: 0 for no effect and ±100 for the full control effect
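P. falciparum expressing integrated firefly luciferase, in erythrocytes at 2% hematocrit, 0.05% parasitemia, incubated with compounds 96 h at 37 C, 5% CO2. Growth inhibition read as loss of luminescence; two-generation exposure targets delayed-death apicoplast inhibitors.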
Pf growth 48h: inhibits P. falciparum growth in the first generation, 48 h | P. falciparum luciferase growth in erythrocytes, 48 h | Potency, µM (doses to about 28.7 µM), for the others: at the top dose activity change, negative = inhibition, hits mostly inhibitors | 310,000 tested, 5.9% active; active = well fitted inhibition curve with a large enough effect; inconclusive = small, poorly fitted or top-dose-only effect, or another doubt; inactive = no such curve, though single readings can be large or run the other way; also: potency is read from the fitted curve at half-maximal effect; % is scaled to controls: 0 for no effect and ±100 for the full control effect
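Firefly luciferase activity from engineered P. falciparum reports growth; inhibitors lower the luminescent signal. Cultures contained 2% hematocrit erythrocytes at 0.1% final parasitemia.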
Shiga inhibitor: Shiga toxin inhibition | Vero cells, Shiga toxin protein synthesis inhibition reporter | inhibition, % at 38.7 µM | 290,000 tested, 9.2% active; in the data active = inhibition mostly above about 28%, no sharp cut-off; inactive = mostly below about 43%; also: 0% is about no effect
NS1 function inh: influenza NS1 inhibition; Potency, µM (top dose mostly 46.1 µM), for the others: top-dose activity, positive = more growth; 270,000 tested, 0.4% active; AID 2326; also: potency is read from the fitted curve at half-maximal effect; actives are rising curves; nearly all actives have a fitted effect of over 50% in size
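S. cerevisiae expressing influenza A NS1, grown in glucose, washed, then diluted 1:100 into pH 6.0 -URA galactose medium with 23 nl compound. Growth recovery read as OD600; NS1-free strain serves as control.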
SARS PLpro yeast: SARS-CoV PLP inhibition in yeast. S. cerevisiae expressing SARS-CoV PLpro, growth rescue. Potency, µM (titrated, usually from 32.9 µM), inactives show top-dose activity, positive = growth rescue, most hits filed as activators. 330,000 tested, 0.19% active. AID 485353; also: potency is read from the fitted curve at half-maximal effect; 0% is about no effect; nearly all actives have a fitted effect of over 55% in size
CHX counter-1: counter-screen hit for Shiga toxin inhibitors, cycloheximide; cell reporter, cycloheximide protein synthesis inhibition counterscreen; max response, %; 300,000 tested, 12% active; AID 2314; in the data active = max response mostly above about 13%, no sharp cut-off; inactive = mostly below about 14%; also: read at 38.3 µM for the half of the compounds with a filed dose; 0% is about no effect
CHX counter-2: counter-screen for Shiga toxin inhibitors: cycloheximide protein synthesis block | shares compounds with Shiga inhibitor | Cycloheximide counterscreen, protein synthesis reporter, Shiga toxin assay | Potency, µM (top dose mostly 38.3 µM), without a hit: at the top dose activity (activation), usual class: activators | 510 tested, 3% active | AID 2318; also: potency is read from the fitted curve at half-maximal effect; 0% is about no effect
Numbers without * were called inactive; u = inconclusive; x = no result shown; + = active, no number; [ ] = remark or other dose. Unless noted, calls follow the shape of the full dose curve.

SMILES | Pf growth 96h | Pf growth 48h | Shiga inhibitor | NS1 function inh | SARS PLpro yeast | CHX counter-1 | CHX counter-2
Cc1cc2nc(CCN3CCOCC3)n(S(=O)(=O)c3ccc(C(C)(C)C)cc3)c2cc1C | 21% | u | 38* | 8% | 7% | 12 | u
c1ccc(Cc2noc(CN3CCN(Cc4ccc5c(c4)OCO5)CC3)n2)cc1 | -23% | -12% | -31 | -1% | -2% | -3 | x
Cc1cc(NC(=O)/C=C/c2ccc(Br)cc2)no1 | u | u | 56* | 14% | 2% | 7 | u
CC(C)(C)OC(=O)C[C@@H]1C/C=C\C[C@H](CC(=O)NCCO)C(=O)N2CCC[C@H]2COC1=O | x | x | x | x | 0% | x | x
Nc1ccc(C(=O)NC2CCSc3ccccc32)cc1[N+](=O)[O-] (stereo not drawn) | u | -14% | 28* | -96% | -9% | 18 | u
Cc1noc(/C=C/c2ccco2)c1S(=O)(=O)N1CCC(C(=O)N(C)Cc2ccccc2)CC1 | 8% | 1.9µM* | 40* | 7% | -5% | 13 | u
O=C(Cc1c(F)cccc1Cl)c1ccc(O)cc1O | 19% | 56% | 101* | -224% | -31% | 0 | -3%
COc1ccc(NC(=O)CN(C)S(=O)(=O)c2ccc(Br)s2)cc1OC | 8% | 5% | 34* | 12% | -2% | 3 | 1%
O=C(COC(=O)c1ccc(Cl)nc1)NC1CCCc2ccccc21 (stereo not drawn) | x | x | x | x | 17% | x | x
CC(=O)Nc1ccc(S(=O)(=O)N(C)CC(=O)OCCOc2cccc(C)c2)cc1 | 31% | 10% | 12 | -1% | -2% | 1 | x
COc1ccccc1NC(=O)Nc1cc(F)ccc1F | -26% | 18% | 132* | -6% | -1% | 16 | u
Cc1nn(C2CCCCC2)c(N)c1-c1ccccc1 | u | 7% | 33* | -21% | -4% | -2 | 3%
CCOC(=O)C1=C(O)/C(=C\c2ccc(CNC(=O)C(=O)Nc3ccccc3)o2)N=C1C | x | -2% | 42* | 26% | -3% | 4 | 1%
CN1CCN(C(=O)c2ccc3c(c2)N(Cc2cccc(Cl)c2)C(=O)c2ccccc2S3=O)CC1 (stereo not drawn) | x | x | x | 17% | x | x | x
CCOC(=O)c1cc(NC(=O)NC2CCCCC2)c(C)nc1C | -1% | -14% | 14 | 13% | -2% | 15 | x
CC(=O)c1ccc(NC(=O)Nc2ccccc2)cc1 | x | 114% | 79* | -23% | -11% | 38* | x
COc1ccccc1CN(C)S(=O)(=O)c1cccs1 | 3% | 10% | 69* | -14% | 4% | 6 | 3%
CC(C)(C)c1ccccc1N=Cc1ccc2ccccc2n1 | 41% | 6% | -6 | -6% | 3% | -1 | x
CCSCCCC(=O)O | x | x | x | 1% | x | x | x
CC[C@@H](C)C(NC(=O)OC(C)(C)C)c1cn([C@@H](CCC(=O)OC(C)(C)C)C(=O)N2CCN(C(=O)OC(C)(C)C)CC2)nn1 (stereo partly drawn) | u | u | -7 | 3% | 0% | -2 | x
COc1ccc(-c2cc([C@H](O)C3CCCCN3)c3ccccc3n2)cc1 (stereo partly drawn) | x | x | x | 8% | x | x | x
Cn1cc(Br)c(C(=O)N2CCc3ccccc32)n1 | 18% | 25% | + | 6% | 7% | 9 | 6%
CCOC(=O)c1c(S(=O)(=O)N2CCN(Cc3ccccc3)CC2)c(C)n(C)c1C | u | -14% | -8 | 3% | -2% | 7 | x
COc1ccc([N+](=O)[O-])cc1NC(=O)C(C)OC(=O)Cn1[nH]c(=O)c2ccccc2c1=O (stereo not drawn) | 23% | 35% | x | x | 3% | x | x
COc1ccc(-c2nc(NC(=O)CSc3nnc4ccccn34)ns2)cc1 | u | -7% | 44* | 15% | 2% | 2 | u
SMILES | Pf growth 96h | Pf growth 48h | Shiga inhibitor | NS1 function inh | SARS PLpro yeast | CHX counter-1 | CHX counter-2
CCOC(=O)NC(NC(=O)OCC)C(=O)c1ccc(F)cc1 | 229% | 42% | 25 | -1% | -2% | 17 | x
CCc1nc2ccccc2c(=O)n1NCCc1ccccc1 | -38% | -20% | 49* | -19% | 12% | -1 | 4%
Cc1nnc(NC(=O)C2COc3ccccc3O2)s1 (stereo not drawn) | x | 185% | 99* | -11% | 2% | 15 | u
CC(=O)Oc1ccc(C(=O)Nc2ccccc2C(=O)Nc2ccc(C(=O)O)cc2)cc1 | -14% | -4% | x | 21% | 1% | -3 | x
Cc1cccc(C(=O)NC(NCCc2ccccc2)C(Cl)(Cl)Cl)c1 (stereo not drawn) | 3.7µM* | u | 109* | u | 1% | -5 | 0%
O=C(CSc1nncs1)Nc1ccc(Cl)cn1 | u | 17% | -9 | 1% | u | -2 | x
O=C(Oc1cccc2ccccc12)C1CC1 | -10% | 7% | 8 | -5% | -1% | 19 | x
CCOC(=O)c1ccc(N/C=C/C(=O)c2ccc(OC)c(OC)c2)cc1 | -10% | -12% | 58* | -5% | -9% | 14 | 3%
Nc1nc(-c2ccc3c(c2)CCC(=O)N3)cs1 | 67% | 63% | 42* | x | 1% | 7 | u
CC(=O)Nc1ccc(S(=O)(=O)N(C)CC(=O)N/N=C/c2cccc(O)c2)cc1 | 20% | -19% | 19 | -3% | 0% | 1 | x
CC(=O)c1cccc(NC(=O)/C(=C/c2ccco2)NC(=O)c2ccco2)c1 | 2% | 2% | 27* | 9% | 1% | 2 | 6%
NC(=O)Cn1c(=O)n(CCCC(=O)NC2CCN(Cc3ccccc3)CC2)c(=O)c2ccccc21 | 4% | x | -9 | -2% | -3% | -4 | x
C/C=C/c1ccc(OCC(=O)OCc2csc(CC(=O)Nc3ccccc3C)n2)c(OC)c1 | -5% | -13% | -7 | 16% | -3% | 2 | x
O=C(Nc1ccc(Cl)cc1)C1CCN(C(=O)c2cccs2)CC1 | 6% | 5% | 104* | -20% | -1% | -3 | -5%
Cc1nn(C(C)C(=O)NC2CCC(C)CC2)c(=O)c2nn(-c3ccccc3)c(C)c12 (stereo not drawn) | 16% | -2% | 31* | -3% | -2% | -2 | u
COc1ccccc1C(=O)Nc1ccc(N2CCN(C(C)=O)CC2)cc1 | 8% | -3% | 53* | 0% | 0% | 2 | -2%
C/C(=N\NC(=O)c1ccccc1[N+](=O)[O-])c1c(O)cc(C)oc1=O | 43% | 0% | 8 | 3% | -19% | -2 | x
Cc1ccc(NC(=O)/C(C#N)=C/c2ccc(Sc3nc(C)cc(C)n3)o2)cc1 | x | 16% | 59 | 4% | 1% | 1 | x
CCn1ccc(C(=O)NC2=NCCS2)n1 | 44% | 42% | 31* | 1% | -14% | 17 | 6%
O=C(O)Cn1nnc(-c2ccc(OCc3ccccc3Cl)cc2)n1 | 16% | -10%[0.00184 µM] | 40* | -8% | 6% | -1 | 3%
CC(C)(C)C1CCC(C(=O)OCC(=O)c2ccc[nH]2)CC1 (stereo not drawn) | 6% | -7% | 27* | -38% | 12% | 8 | 0%
